# High-throughput results as filed in PubChem.
# Pol iota inh: qHTS for Inhibitors of Polymerase Iota; DNA polymerase iota (Homo sapiens), Q9UNA4; Pol iota fluorescent replication assay, 10 min; Potency, µM (series often up to 115 µM), for inactives: at the highest dose activity, negative = inhibition, hits mostly inhibitors; hit rate 1% among 390,000; AID 588590, 2011; also: potency is read from the fitted curve at half-maximal effect
#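 Fluorescent replication assay read twice, at 0 min and 10 min after adding 50 nM (final) substrate. Enzyme (10 nM) and compounds were first incubated 15 min at room temperature; enzyme-free buffer wells were negative controls.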
# PI5P4K alpha inh: qHTS for Inhibitors of phosphatidylinositol 5-phosphate 4-kinase (PI5P4K); PI5P4Kalpha enzyme, ADP-Glo luminescence, 60 min; active compounds read low; max response, %; hit rate 1.2% among 330,000; active = max response of -50% or lower; inconclusive = between -30% and -50%; inactive = -30% or higher; also: value at the top dose of about 77 µM; % is scaled to controls: 0 for no effect and ±100 for the full control effect
#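 Controls without substrate or without enzyme flank wells where PI5P4Kalpha converts substrate using 5 microM ATP (final). Incubation lasts 60 minutes at room temperature; ADP formed is read by ADP-Glo luminescence.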
# WRN inhibitor: qHTS for Inhibitors of WRN Helicase. AID 651768, 2012. WRN helicase unwinding, fluorescent forked duplex, kinetic. hit rate 0.46% among 360,000. Bifunctional 3'-5' exonuclease/ATP-dependent helicase WRN (Homo sapiens), Q14191. Potency, µM (series often up to 114 µM), for inactives: top-dose activity change, negative = inhibition, usual class: inhibitors; also: potency is read from the fitted curve at half-maximal effect; % is scaled to controls: 0 for no effect and ±100 for the full control effect; nearly all actives have a fitted effect of over 55% in size
#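 Primary qHTS, 1536-well format. 20 nM WRN + compound, 15 min RT; start with 100 nM forked fluorophore/quencher duplex, 2 mM ATP (final); kinetic read ex 525/em 598 nm.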
# Pol eta inh-1: qHTS for Inhibitors of Polymerase Eta | DNA polymerase eta (Homo sapiens), Q9Y253 | recombinant Pol eta, fluorescent DNA replication assay | Potency, µM (series often up to 114 µM), for the others: at the highest dose activity change, negative = inhibition, actives largely listed as inhibitors | hit rate 1.2% among 390,000 | AID 588591, 2011; also: potency is read from the fitted curve at half-maximal effect; % is scaled to controls: 0 for no effect and ±100 for the full control effect
# Target sequence (Q9Y253 whole entry, looked up): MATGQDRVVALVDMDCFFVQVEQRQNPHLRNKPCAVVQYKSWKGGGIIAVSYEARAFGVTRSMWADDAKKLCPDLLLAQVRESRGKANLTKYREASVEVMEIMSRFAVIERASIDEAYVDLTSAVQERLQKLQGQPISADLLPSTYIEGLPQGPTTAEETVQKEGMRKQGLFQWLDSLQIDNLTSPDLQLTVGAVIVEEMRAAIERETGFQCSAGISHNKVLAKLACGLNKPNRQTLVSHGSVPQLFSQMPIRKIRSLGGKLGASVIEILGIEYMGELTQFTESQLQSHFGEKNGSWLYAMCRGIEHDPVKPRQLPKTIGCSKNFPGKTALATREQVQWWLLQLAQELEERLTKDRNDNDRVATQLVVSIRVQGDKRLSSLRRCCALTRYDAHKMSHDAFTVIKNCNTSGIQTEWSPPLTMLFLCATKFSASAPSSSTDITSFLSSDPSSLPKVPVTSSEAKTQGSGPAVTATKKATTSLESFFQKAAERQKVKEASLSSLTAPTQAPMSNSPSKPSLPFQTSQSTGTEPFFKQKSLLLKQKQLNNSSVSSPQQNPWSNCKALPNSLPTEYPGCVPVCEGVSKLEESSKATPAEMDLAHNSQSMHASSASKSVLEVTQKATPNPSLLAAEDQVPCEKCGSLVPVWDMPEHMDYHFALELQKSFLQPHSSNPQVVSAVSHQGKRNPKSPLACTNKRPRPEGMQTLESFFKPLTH
#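 Fluorescent replication assay: 50 nM final substrate added after a 15 min room-temperature compound preincubation with 10 nM enzyme. Signal taken at 0 min and again at 10 min.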
# POLK inh: qHTS for Inhibitors of Polymerase Kappa; purified Pol kappa, fluorescent DNA synthesis assay, 10 min; Potency, µM (titrated, usually from 107 µM), without a hit: at the top dose activity, negative = inhibition, actives largely listed as inhibitors; hit rate 0.53% among 400,000; AID 588579, 2011; also: potency is read from the fitted curve at half-maximal effect; % is scaled to controls: 0 for no effect and ±100 for the full control effect
#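 Readout: fluorescence, taken kinetically at 0 and 10 min. Conditions: 10 nM Pol kappa, 15 min RT compound preincubation, 50 nM substrate final. Controls: enzyme-free buffer wells.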
# Pol beta inh: qHTS Assay for Inhibitors of DNA Polymerase Beta. Pol beta primer extension/strand displacement, fluorescence kinetic. Potency, µM (titrated, usually from 114 µM), without a hit: at the top dose activity change, negative = inhibition, usual class: inhibitors. hit rate 1.3% among 340,000; also: potency is read from the fitted curve at half-maximal effect; % is scaled to controls: 0 for no effect and ±100 for the full control effect
#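 Enzyme-only controls used 10 nM Pol beta; buffer lacking enzyme served as negative control. Compound preincubated 15 min, then 50 nM substrate added; 0 and 10 min reads at room temperature.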
# TbPGK inh: qHTS for inhibitors of Phosphogylcerate Kinase: Hit Validation Screen. hit rate 79% among 500. shares compounds with POLK inh. Potency, µM (doses to about 57.5 µM), inactives show at the top dose activity change, negative = inhibition, actives largely listed as inhibitors. AID 686980, 2013. TbPGK coupled GAPDH assay, Kinase-Glo luminescence; also: potency is read from the fitted curve at half-maximal effect; % is scaled to controls: 0 for no effect and ±100 for the full control effect; nearly all actives have a fitted effect of over 65% in size
# POLI cherry-pick: qHTS for Inhibitors of Polymerase Iota: Confirmatory Assay for Cherry-picked Compounds | hit rate 77% among 1,500 | Pol iota primer extension, TAMRA/BHQ fluorescence | Potency, µM, hits mostly inhibitors | shares compounds with POLK inh | AID 720496, 2013; also: potency is read from the fitted curve at half-maximal effect
# Pol eta inh-2: qHTS for Inhibitors of Polymerase Eta: Confirmatory Assay for Cherry-picked Compounds. shares compounds with Pol eta inh-1. Pol eta primer extension, TAMRA/BHQ fluorescence, 10 min. Potency, µM, hits mostly inhibitors. hit rate 64% among 2,600; also: potency is read from the fitted curve at half-maximal effect
# The depositor's hits bear a star; ? = inconclusive; . = no result shown; [ ] = another dose, or the depositor's remark. This is a sample that favours compounds with a hit; in the whole collection about 2.8% have one here. Unless noted, calls follow the shape of the dose curve; as a rule, active = well fitted curve in the direction sought with a large enough effect; inconclusive = small, poorly fitted or top-dose-only effect, or another doubt; inactive = no such curve, though single readings can be large; an effect the other way counts as inactive or inconclusive.
SMILES,Pol iota inh,PI5P4K alpha inh,WRN inhibitor,Pol eta inh-1,POLK inh,Pol beta inh,POLI cherry-pick,Pol eta inh-2,others
COCC(=O)OC1CCn2c1nc1c2C(=O)C(C)=C(NC(C)=O)C1=O (stereo not drawn),4.47µM*,-4.4,-24.5%,3.98µM*,-31.7%,.,16.8*,30.1*,
Cc1cc(=O)n(CC(=O)NC(C)c2ccccc2)c2c1c(C)nn2C (stereo not drawn),-22.8%,.,.,39.8µM*,?,31.6µM*,67*,84.9*,
CC/C(=N\NC(=O)c1ccc(-c2ccccc2)cc1)C12CC3CC(CC(C3)C1)C2,?,2.3,-18.8%[57.1 µM],-2.5%,-7.2%,?,.,.,
O=C(CCN1C(=O)/C(=C\C=C\c2ccccc2)SC1=S)Nc1cccc(C(=O)O)c1,-19.7%,?,?,22.4µM*,79.4µM*,50.1µM*,75.2*,53.6*,
CC(=O)c1cccc(NC(=O)CSc2ccc(-c3ccco3)nn2)c1,22.4µM*,?,?,?,?,50.1µM*,?,?,
CCCN1CNc2c(c(=O)[nH]c(=S)n2CCc2cc(Cl)cc(Cl)c2)C1,-2.3%,.,.,.,-1.6%,.,.,.,
Cc1ccc(NC(=S)N2CCN(CCN3C(=O)c4cccc5cccc(c45)C3=O)CC2)cc1,11.7%,0.5,3.0%,?,-16.2%,25.4%,.,.,TbPGK inh=3.8%
O=C1C=C(N2CCCCC2)c2ccccc2C1=O,8.91µM*,2.2,-19.6%,20µM*,-10.0%,.,33.6*,23.9*,
O=C1C(=Cc2cccc(O)c2O)SC(=S)N1CCCN1CCOCC1,.,-71.4*,-31.1%[11.6 µM],20µM*,.,.,?,?,
COc1ccc(/C=C2/CCCC(CN(C)C)C2=O)cc1 (stereo not drawn),-0.5%,2.2,?,-6.9%,-11.7%,.,.,.,
COc1cc(C(c2c(C(=O)O)[nH]c3ccccc23)c2c(C(=O)O)[nH]c3ccccc23)ccc1OCc1ccccc1,-26.5%,2.5,-15.9%[11.6 µM],50.1µM*,?,44.7µM*,?,?,
CC1(C)CC(=O)C2=C(C1)NC(Nc1nc3ccccc3o1)=NC2c1ccccn1 (stereo not drawn),53.4%,1.0,-0.5%,-21.2%,-11.1%,27.1%,.,.,
O=C(CN1C(=O)c2ccccc2S1(=O)=O)NCCSCc1ccccc1Cl,0.0%,-3.4,-9.0%,1.2%,-13.6%,-0.8%,.,.,
CCNc1nc(NCC)n2c(SCC(=O)Nc3ccccc3Cl)nnc2n1,-20.0%,-10.7,-5.0%,-9.5%,-2.5%,.,.,.,
N=C1/C(=C/c2ccc(-c3cccc(C(=O)O)c3)o2)C(=O)N=C2SC=C(c3ccccc3)N12,3.98µM*,-83.1*,35.5µM*,3.16µM*,7.08µM*,28.2µM*,18.9*,7.57*,TbPGK inh=36.6µM*
Cc1cccc(C(O)c2ncc(-c3ccc4ccccc4c3)[nH]2)c1C (stereo not drawn),.,-0.3,-7.7%,.,.,.,.,.,
